PfHsp40 yeast: compounds rescuing yeast from Plasmodium falciparum HSP40 toxicity; S. cerevisiae expressing PfHsp40, growth rescue, ATP luminescence; growth rescue, % at 12.5 µM; 0.68% of 340,000 active; AID 504582; in the data active = growth rescue above about 28%, passing the limit was not always enough;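 note: yeast W303a lacking pdr1 and pdr3 grown in galactose medium; growth measured after three days at 30 °C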
MazF activator: activators of E. coli MazEF toxin-antitoxin RNase | P0AE70 | FAM/BHQ RNA-DNA oligo cleavage fluorescence, 5 h | activation, % at 20 µM | 0.32% of 350,000 active | AID 504720; in the data active = activation above about 50%
VHR inh abs: inhibitors of human VHR1 phosphatase (DUSP3) | P51452 | recombinant VHR phosphatase, pNPP absorbance | inhibition, % at 13.3 µM | 0.52% of 290,000 active; in the data active = inhibition above about 50%
BJeLR lethal: BJeLR cell viability loss. AID 1554. 0.17% of 300,000 active. inhibition, % (no concentration beside the values). BJeLR (HRASV12) viability, CellTiter-Glo ATP luminescence, 48 h; in the data active = inhibition above about 50%
PrP 5UTR inh: suppresses PrP 5' UTR mRNA reporter expression; cell-based PrP 5' UTR mRNA reporter, plate reader; inhibition, % (test concentration not listed); 0.35% of 340,000 active; AID 488862; in the data active = inhibition above about 52%; note: 0 = median of the neutral control wells
PrPC TRFRET: reduces human prion protein on the cell surface. 0.43% of 370,000 active. P04156. cell surface PrPC, TR-FRET read-out. inhibition, % at 13.8 µM. AID 720596; in the data active = inhibition above about 24%; note: 0% = median of the test wells and 100% = reference compound wells
PrPC TRFRET cf: cell surface PrPC inhibition, TR-FRET confirmation; cell surface PrPC level; shares compounds with PrPC TRFRET; 65% of 1,500 active; inhibition, % at 13.8 µM; in the data active = inhibition above about 25%
LD9 cytotox: counter-screen for PrPc inhibitors: cytotoxicity in LD9 cells; shares compounds with PrPC TRFRET; luminescence viability; inhibition, % at 13.8 µM; 29% of 1,500 active; AID 743201; in the data active = inhibition above about 9.5%
* marks the source's active call; other numbers are inactive results; nt = not tested or not shown. Sampled rows, rich in hits. Any-hit rate of the full collection: about 2.1%.

SMILES	PfHsp40 yeast	MazF activator	VHR inh abs	BJeLR lethal	PrP 5UTR inh	PrPC TRFRET	PrPC TRFRET cf	LD9 cytotox
N#Cc1ccccc1NC(=O)c1ccccc1OCC(=O)Nc1ccc2c(c1)oc1ccccc12	0	-12	nt	13	-26	-3	nt	nt
COc1ccc(NC(=O)Nc2ccc3c(c2)C(=O)N([C@H](C)CO)C[C@H](C)[C@@H](CN(C)S(=O)(=O)c2cccs2)O3)cc1	0	0	nt	nt	-20	9	nt	nt
CCN(CC)S(=O)(=O)c1ccc(Cl)c(C(=O)Nc2nnc(C)s2)c1	0	0	21	-3	-33	-1	nt	nt
Oc1cc2c(cc1O)C1c3ccc(O)c(O)c3OCC1(O)C2 (configuration not stated)	0	264*	21	nt	-5	42*	55*	-1
O=C(O)CSc1nnc(-c2ccc3c(c2)OCO3)o1	0	0	10	8	-7	13	nt	nt
CNC(=O)COc1ccccc1C(=O)Nc1ccc2c(c1)oc1ccccc12	0	-36	55*	9	-17	31*	32*	-2
NC(Cc1ccccc1)c1csc(NC(=O)Nc2ccccc2Oc2ccccc2)n1 (configuration not stated)	nt	nt	nt	nt	nt	25*	27*	-1
COc1ccc2ccccc2c1C=NN1CCCCC1	nt	4	nt	nt	nt	4	nt	nt
O=C1/C(=C/c2ccccc2)CCCc2ccccc21	5	-17	-11	-5	-39	2	nt	nt
CC1CN(c2ccccn2)C(C)CN1C(=S)Nc1ccccc1 (configuration not stated)	-1	5	nt	nt	-11	8	nt	nt
N#Cc1ccc(Cn2ccc3ccc(-c4ccc5ccn(C(=O)C6CC6)c5c4)cc32)cc1	nt	nt	nt	nt	nt	3	nt	nt
CC[C@H](CO)Nc1nc(Nc2cccc(Cl)c2)c2ncn(C(C)C)c2n1	5	7	7	-3	2	25*	20	11*
COc1ccc(OC/C(O)=C(\C#N)c2nc3ccccc3[nH]2)cc1	0	2	-7	3	-7	-1	nt	nt
O=C(NCCCN1CCCC1=O)c1cc2ccccc2o1	1	8	nt	nt	-15	5	nt	nt
COC(=O)[C@@]12CCCCC3=C1N(CCC3)C(=O)[C@H]2CC(=O)N1CCN(C(=O)c2ccco2)CC1	nt	nt	nt	nt	nt	-2	nt	nt
CCOC(=O)N1CCN(c2nc3ccccc3nc2C(C#N)C(=O)NCCc2ccccc2)CC1 (configuration not stated)	0	-50	13	4	-70	-5	nt	nt
COc1ccc(C(=O)OCC(N)=O)cc1[N+](=O)[O-]	1	5	-7	-2	-18	-1	nt	nt
COC(=O)[C@]12C[C@H](CC(=O)NCc3cccc4ccccc34)C(=O)N(CCC3=CCCCC3)C1=C[C@H](C(C)C)O[C@@H]2C1CC1	nt	nt	nt	nt	nt	-1	nt	nt
COc1ccc(NC(=O)C(C)(C)Oc2ccc(Cl)cc2)cn1	0	6	nt	nt	-8	-6	nt	nt
COC(=O)c1cc(Br)c(=O)n(-c2nccs2)c1	0	4	19	-10	-5	49*	94*	-3
O=C(Nc1ccccc1)c1ccc(CSc2ncccn2)cc1	0	2	12	12	-101	37*	38*	2
O=C(c1ccncc1F)N1CCC(n2nnc3ncccc32)CC1	nt	nt	nt	nt	nt	4	nt	nt
CCS(=O)(=O)c1ncc(Cl)c(C(=O)Nc2ccc(C)cc2)n1	2	2	-18	23	-7	42*	44*	85*
CCOc1ccc(-n2nc3c(=S)[nH]nc(C)c3c2C)cc1	-1	-6	-11	6	-5	92*	125*	-4
S=C(Nc1ccccc1)Nc1ccc(Br)cc1	3	2	3	0	nt	25*	20	5
SMILES	PfHsp40 yeast	MazF activator	VHR inh abs	BJeLR lethal	PrP 5UTR inh	PrPC TRFRET	PrPC TRFRET cf	LD9 cytotox
CCc1nc(SCC(=O)NNC(=O)C(C)C)c2ccccc2n1	-1	-4	2	-14	-5	104*	114*	-8
O=C(N/N=C/c1ccc(O)cc1O)c1ccc(NC(=O)C2CCCCC2)cc1	1	5	2	13	-8	34*	37*	-5
Cc1cc(Br)cn2c(Cc3ccccc3)c(-c3ccco3)nc12	nt	nt	nt	nt	nt	35*	50*	-3
COc1ccccc1Cc1c(-c2ccc(OC)c(OC)c2)nc2c(C)cc(Br)cn12	nt	nt	nt	nt	nt	3	nt	nt
Cc1ccc(C(=O)Nc2nc(-c3ccccn3)cs2)cc1S(=O)(=O)N1CCOCC1	0	4	nt	nt	39	25*	23	3
CC1CC(N(C(=O)c2ccc(Cl)cc2)c2ccccc2)c2ccccc2N1C(=O)c1ccco1 (configuration not stated)	-2	8	-11	-1	-27	25*	13	-3
N#Cc1ccc(NC(=O)Nc2ccc(Cl)cc2)cc1	0	6	3	12	-39	27*	32*	16*
COc1ccc(C(CC(=O)O)NC(=O)c2sc3ccccc3c2Cl)cc1 (configuration not stated)	-1	-9	-13	1	-16	34*	38*	-4
CN(CC1CCCN(CCc2ccc(Cl)cc2)C1)C(=O)c1ccc2nc[nH]c2c1 (configuration not stated)	0	1	14	6	-11	-2	nt	nt
COc1ccc(OC)c(NC(=O)C(=O)NNC(=O)C23CC4CC(CC(C4)C2)C3)c1	3	6	2	-1	2	-7	nt	nt
COc1c(S(=O)(=O)N2CCN(C)CC2)ccc(Cl)c1Cl	1	-29	16	3	-13	2	nt	nt
CC(C)CC1Nc2ccc(C(=O)NCCCN3CCCCC3C)cc2NC1=O (configuration not stated)	0	9	-9	6	-13	-14	nt	nt
COc1ccc(NS(=O)(=O)c2cccc(C(=O)N3CCN(c4ccccc4O)CC3)c2)cc1	2	1	nt	-10	-24	-1	nt	nt
COC(=O)CSc1ncnc2scc(-c3ccccc3)c12	0	-2	-13	2	-10	50*	67*	-1
Cc1ccc(C2(C)NC(=O)N(CC(=O)Nc3ccccc3N3CCCC3)C2=O)cc1 (configuration not stated)	-1	-5	nt	1	-22	nt	nt	nt
O=C(c1ccc(O)c(Br)c1)c1cc(Br)ccc1O	8	-5	nt	nt	-32	-6	nt	nt
Cc1cccc(CC(=O)NCCn2c(C)cc3ccccc32)c1	-1	5	2	12	-28	27*	8	-4
COc1cc(/C=C/C(=O)NCCn2c(C)cc3ccccc32)cc(OC)c1OC	0	7	-4	2	-2	49*	-4	10*
CCn1cc(Cl)c(C(=O)Nc2ccccc2C(N)=O)n1	0	3	12	-19	-19	54*	11	-5
O=C(NNC(=O)C(c1ccccc1)c1ccccc1)c1ccccn1	1	-3	14	20	28	34*	23	43*

Screening results: PubChem BioAssay, several laboratories
